For eleven molecules, Percent Effect results are on record in ChEMBL document CHEMBL3988442, “University of Dundee, Small-Polar-MMV Screening Library” (2021).

What all share (parameters): scale not given: direction of the effect not stated beside the values
Experiment [1] concerns the target Protein translocase subunit SecA (Escherichia coli (strain K12)) (UniProt P10408). The experiment can be described thus: Assay to Identify E. coli SecA ATPase Inhibitors. The conditions noted are these: 30 µM. It counts as functional.
The target in experiment [2] is T1, Ubiquitin-activating enzyme e1, putative (Leishmania donovani (strain BPK282A1)) (UniProt E9BSI1).
T1 sequence (whole entry): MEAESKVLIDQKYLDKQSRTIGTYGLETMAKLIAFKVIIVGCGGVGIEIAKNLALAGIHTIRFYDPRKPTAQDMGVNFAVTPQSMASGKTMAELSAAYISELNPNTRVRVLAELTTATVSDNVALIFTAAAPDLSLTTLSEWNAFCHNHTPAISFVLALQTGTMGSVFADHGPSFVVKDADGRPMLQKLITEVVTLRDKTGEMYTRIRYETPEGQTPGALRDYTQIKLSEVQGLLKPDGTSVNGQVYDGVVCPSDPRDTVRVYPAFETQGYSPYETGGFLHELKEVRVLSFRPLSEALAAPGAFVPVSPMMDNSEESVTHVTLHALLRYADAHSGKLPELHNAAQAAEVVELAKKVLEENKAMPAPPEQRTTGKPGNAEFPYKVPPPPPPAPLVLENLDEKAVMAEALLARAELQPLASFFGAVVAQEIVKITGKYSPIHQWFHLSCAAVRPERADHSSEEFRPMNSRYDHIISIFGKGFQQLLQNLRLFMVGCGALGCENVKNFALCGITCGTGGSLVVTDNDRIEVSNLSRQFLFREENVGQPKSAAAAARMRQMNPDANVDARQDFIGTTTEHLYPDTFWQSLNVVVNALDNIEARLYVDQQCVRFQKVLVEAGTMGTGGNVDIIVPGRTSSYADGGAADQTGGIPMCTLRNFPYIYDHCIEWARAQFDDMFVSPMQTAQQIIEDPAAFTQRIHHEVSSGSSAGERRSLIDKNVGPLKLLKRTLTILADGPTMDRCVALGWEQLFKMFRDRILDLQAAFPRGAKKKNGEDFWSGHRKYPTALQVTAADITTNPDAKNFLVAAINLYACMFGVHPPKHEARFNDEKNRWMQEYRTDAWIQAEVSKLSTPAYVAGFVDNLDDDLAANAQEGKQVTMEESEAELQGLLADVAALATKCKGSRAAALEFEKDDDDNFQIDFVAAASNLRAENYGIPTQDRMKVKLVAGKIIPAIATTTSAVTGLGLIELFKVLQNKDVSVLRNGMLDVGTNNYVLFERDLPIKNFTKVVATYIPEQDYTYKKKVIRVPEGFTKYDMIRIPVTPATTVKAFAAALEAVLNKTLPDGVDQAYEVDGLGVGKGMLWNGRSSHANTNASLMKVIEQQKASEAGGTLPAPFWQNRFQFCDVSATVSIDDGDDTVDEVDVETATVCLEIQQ
The experiment can be described thus: Leishmania donovani Ubiquitin Activating Enzyme (LdE1). It counts as functional. The note with it: 30 µM.

Experiment [3] has as its target AMP-activated protein kinase, AMPK (Homo sapiens) (UniProt P54646+O43741+P54619+Q9UGJ0+Q9Y478+Q13131+Q9UGI9). Description: AMP-dependent Kinase enzyme assay. An in vitro enzyme assay that detects ADP turnover that is directly proportional to AMPK activity. This uses naive AMPK that is activated during the assay with MK-8722. It counts as functional. The conditions noted are these: 30 µM.

For experiment [4], the target named is Sialic acid-binding Ig-like lectin 9 (Homo sapiens) (UniProt Q9Y336). Description: Hs-Siglec9 ALPHAscreen SOP 20170721. The conditions noted are these: 10 µM.
Sequence of Sialic acid-binding Ig-like lectin 9 (Homo sapiens) (Q9Y336 whole entry): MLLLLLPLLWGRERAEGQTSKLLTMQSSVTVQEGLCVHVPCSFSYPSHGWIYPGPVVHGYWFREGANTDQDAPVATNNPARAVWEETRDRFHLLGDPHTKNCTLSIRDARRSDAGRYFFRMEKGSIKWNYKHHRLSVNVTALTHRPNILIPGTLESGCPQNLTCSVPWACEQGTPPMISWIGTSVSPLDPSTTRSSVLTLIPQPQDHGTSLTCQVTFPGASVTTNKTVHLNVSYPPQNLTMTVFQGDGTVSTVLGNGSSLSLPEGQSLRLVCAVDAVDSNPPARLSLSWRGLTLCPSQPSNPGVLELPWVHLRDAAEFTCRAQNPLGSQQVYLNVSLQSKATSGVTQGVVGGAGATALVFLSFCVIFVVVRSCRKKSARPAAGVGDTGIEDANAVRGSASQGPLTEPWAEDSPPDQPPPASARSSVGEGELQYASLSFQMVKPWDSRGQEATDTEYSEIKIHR
The next experiment has as its system Trypanosoma cruzi. The experiment can be described thus: Trypanosoma cruzi phosphomannomutase and mannose-1-phosphate guanylyltransferase assay. In kind it is functional. The conditions noted are these: 10 µM.
Experiment [5] deals with T2, Arginase-2, mitochondrial (Homo sapiens) (UniProt P78540).
T2 sequence (whole entry): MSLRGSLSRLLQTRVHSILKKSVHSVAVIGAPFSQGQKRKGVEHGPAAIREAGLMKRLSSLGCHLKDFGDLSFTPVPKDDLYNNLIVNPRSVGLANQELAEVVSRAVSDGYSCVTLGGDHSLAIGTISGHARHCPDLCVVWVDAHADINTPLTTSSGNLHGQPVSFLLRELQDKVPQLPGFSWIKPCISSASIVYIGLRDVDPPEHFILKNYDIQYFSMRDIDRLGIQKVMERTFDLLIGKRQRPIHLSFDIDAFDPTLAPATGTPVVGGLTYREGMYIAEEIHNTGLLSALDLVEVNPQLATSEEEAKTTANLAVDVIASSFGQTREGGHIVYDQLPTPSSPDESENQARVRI
Description: in vitro enzyme assay to detect the production of urea directly proportional to the activity of Arginase II. Also: in the data most compounds retested in dose-response had high values. In kind it is functional. The note with it: 33.3 µM.

In experiment [6] the target is T3, Proteasome subunit beta (Trypanosoma cruzi) (UniProt O96673).
T3 sequence (whole entry): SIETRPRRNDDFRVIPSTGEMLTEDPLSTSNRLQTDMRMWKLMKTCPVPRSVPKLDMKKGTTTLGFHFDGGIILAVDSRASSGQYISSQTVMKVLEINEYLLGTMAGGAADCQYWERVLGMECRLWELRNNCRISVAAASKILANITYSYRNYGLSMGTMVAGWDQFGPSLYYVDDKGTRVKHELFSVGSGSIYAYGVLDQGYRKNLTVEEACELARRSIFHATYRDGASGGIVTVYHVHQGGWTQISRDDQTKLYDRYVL
The experiment can be described thus: Trypanosoma cruzi proteasome chymotrypsin-like activity (TcProtChymo) assay. Also: in the data most compounds retested in dose-response had high values. In kind it is functional. The conditions noted are these: 9.37 µM.

A further experiment is filed under the species Homo sapiens. The experiment can be described thus: To identify inhibition of the IFN signalling (Jak-Stat) pathway via expression of an eGFP reporter gene under the control of an IFN-stimulated response element (ISRE) containing MxA promoter. In kind it is functional. The conditions noted are these: 30 µM.
Experiment [7] has as its target T4, Tyrosyl-tRNA synthetase, putative (Trypanosoma cruzi (strain CL Brener)) (UniProt Q4DSP6).
T4 sequence (whole entry): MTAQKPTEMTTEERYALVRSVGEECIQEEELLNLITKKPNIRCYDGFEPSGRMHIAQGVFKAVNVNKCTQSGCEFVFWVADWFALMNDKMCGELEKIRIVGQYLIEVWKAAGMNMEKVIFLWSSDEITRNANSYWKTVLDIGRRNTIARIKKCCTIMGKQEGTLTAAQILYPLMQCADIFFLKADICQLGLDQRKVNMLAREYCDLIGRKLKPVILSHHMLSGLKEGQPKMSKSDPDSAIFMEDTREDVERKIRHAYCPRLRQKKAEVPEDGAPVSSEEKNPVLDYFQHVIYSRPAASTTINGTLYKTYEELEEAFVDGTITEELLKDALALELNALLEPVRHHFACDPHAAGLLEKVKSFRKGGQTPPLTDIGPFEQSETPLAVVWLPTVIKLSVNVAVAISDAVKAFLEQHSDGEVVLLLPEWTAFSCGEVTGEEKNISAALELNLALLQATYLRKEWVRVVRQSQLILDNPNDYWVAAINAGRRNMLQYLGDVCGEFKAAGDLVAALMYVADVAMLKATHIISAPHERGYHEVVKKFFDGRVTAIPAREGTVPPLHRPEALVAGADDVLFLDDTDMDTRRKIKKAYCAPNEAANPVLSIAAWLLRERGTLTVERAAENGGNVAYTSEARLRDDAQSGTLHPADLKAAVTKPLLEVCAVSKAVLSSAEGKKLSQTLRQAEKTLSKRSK
Description: Trypanosoma cruzi tyrosyl tRNA synthetase (TcYRS) _High Tyrosine SOP. Also: in the data most compounds retested in dose-response had high values. It counts as functional. The conditions noted are these: 30 µM.

The target in experiment [8] is T4, Tyrosyl-tRNA synthetase, putative (Trypanosoma cruzi (strain CL Brener)). Description: Trypanosoma cruzi tyrosyl tRNA synthetase (TcYRS) SOP. It counts as functional. The note with it: 30 µM.
Experiment [9] concerns the target Chromo domain-containing protein 1 (Saccharomyces cerevisiae (strain ATCC 204508 / S288c) (Baker's yeast)) (UniProt P32657). The experiment can be described thus: ScCHD-1 Enzyme Inhibition Assay. Also: in the data most compounds retested in dose-response had high values. The conditions noted are these: 30 µM. In kind it is functional.

For some of these results: Results with a measured potency or affinity are listed apart.

Sequence of Chromo domain-containing protein 1 (Saccharomyces cerevisiae (strain ATCC 204508 / S288c) (Baker's yeast)) (P32657 whole entry, the tested form may be a part): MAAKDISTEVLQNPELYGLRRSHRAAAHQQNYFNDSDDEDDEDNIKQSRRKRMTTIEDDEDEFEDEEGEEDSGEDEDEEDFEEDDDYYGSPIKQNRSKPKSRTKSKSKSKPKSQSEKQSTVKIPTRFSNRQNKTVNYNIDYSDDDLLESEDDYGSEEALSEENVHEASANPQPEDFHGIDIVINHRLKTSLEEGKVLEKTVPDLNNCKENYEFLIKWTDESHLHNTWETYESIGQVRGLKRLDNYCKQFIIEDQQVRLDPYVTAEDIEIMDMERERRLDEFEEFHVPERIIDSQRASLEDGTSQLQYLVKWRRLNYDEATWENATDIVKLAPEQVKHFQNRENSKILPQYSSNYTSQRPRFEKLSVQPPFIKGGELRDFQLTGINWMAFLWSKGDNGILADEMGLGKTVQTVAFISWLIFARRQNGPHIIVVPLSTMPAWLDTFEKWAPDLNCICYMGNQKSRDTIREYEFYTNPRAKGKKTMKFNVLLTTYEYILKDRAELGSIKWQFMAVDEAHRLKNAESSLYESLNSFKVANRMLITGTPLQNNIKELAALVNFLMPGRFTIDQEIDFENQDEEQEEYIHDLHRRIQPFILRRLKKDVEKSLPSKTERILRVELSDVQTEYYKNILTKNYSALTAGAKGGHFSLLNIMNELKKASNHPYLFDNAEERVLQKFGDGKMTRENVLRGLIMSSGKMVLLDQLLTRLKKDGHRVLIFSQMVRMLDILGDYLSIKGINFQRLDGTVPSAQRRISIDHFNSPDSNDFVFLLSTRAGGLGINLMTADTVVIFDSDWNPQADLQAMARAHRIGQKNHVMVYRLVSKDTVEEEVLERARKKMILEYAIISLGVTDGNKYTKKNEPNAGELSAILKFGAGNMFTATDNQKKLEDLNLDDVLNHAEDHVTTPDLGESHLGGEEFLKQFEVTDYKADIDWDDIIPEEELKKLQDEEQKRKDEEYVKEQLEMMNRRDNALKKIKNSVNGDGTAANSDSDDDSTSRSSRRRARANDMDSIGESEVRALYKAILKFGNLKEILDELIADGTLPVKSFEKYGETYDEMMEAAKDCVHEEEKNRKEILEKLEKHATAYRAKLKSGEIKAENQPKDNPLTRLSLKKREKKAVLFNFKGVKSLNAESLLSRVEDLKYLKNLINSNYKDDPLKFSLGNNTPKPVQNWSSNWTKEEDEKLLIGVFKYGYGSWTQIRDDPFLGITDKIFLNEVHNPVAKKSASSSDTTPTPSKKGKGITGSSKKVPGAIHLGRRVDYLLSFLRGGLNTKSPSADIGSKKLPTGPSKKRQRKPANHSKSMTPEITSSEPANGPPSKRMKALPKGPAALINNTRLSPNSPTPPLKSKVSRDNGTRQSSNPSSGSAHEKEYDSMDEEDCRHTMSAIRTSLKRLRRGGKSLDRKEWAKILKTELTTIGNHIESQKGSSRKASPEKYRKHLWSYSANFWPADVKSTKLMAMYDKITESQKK
Sequence of Protein translocase subunit SecA (Escherichia coli (strain K12)) (P10408 whole entry): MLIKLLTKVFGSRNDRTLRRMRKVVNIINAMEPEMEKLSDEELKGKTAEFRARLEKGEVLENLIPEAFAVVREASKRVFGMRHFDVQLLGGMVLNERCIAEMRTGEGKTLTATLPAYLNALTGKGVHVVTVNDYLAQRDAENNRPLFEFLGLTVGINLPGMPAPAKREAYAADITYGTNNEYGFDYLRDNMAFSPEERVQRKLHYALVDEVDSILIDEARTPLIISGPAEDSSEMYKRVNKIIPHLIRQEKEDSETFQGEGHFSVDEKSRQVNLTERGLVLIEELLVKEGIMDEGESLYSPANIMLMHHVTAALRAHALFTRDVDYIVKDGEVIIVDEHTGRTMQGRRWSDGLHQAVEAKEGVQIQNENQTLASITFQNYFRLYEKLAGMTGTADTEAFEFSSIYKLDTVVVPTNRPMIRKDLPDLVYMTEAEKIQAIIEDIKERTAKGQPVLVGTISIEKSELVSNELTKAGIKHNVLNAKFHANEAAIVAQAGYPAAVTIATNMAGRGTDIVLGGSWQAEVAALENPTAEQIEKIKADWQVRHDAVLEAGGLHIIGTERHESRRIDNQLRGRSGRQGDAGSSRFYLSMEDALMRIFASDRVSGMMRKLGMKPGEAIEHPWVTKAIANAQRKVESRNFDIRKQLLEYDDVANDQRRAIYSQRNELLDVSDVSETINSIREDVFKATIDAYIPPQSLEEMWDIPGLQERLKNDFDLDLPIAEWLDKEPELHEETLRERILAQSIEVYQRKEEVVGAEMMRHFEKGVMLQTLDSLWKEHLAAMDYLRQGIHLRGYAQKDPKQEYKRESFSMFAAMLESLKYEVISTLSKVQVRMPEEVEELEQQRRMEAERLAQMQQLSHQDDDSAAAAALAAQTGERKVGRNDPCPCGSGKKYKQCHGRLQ

Turning to `CCOc1ccnc(N2CCN(C(=O)c3cccc(C#N)c3)CC2)n1`, the Percent Effect was -7.73% in [1]; 13.2% in experiment [2]; -3.41% in experiment [3]; 8.57% in experiment [4]; -1.77% in the experiment on Trypanosoma cruzi; -2.88% in experiment [5]. Also, the Percent Effect in experiment [6] is 3.47%; in the experiment filed under Homo sapiens it was 8.64%; in [7], 2.46%; in experiment [8] it was 11.1%; in experiment [9] it was 2.13%.
In the case of `Cc1nc(C2CCCN2Cc2nnc(C3CC3)o2)no1` (stereo unspecified), the Percent Effect was -2% in experiment [1]; 2.7% in experiment [2]; 4.19% in experiment [3]; 3.15% in [4]; -1.21% in the experiment with Trypanosoma cruzi; -0.554% in [5]. Also, the Percent Effect in [6] was 17.2%; in the experiment filed under Homo sapiens it was 16.6%; in experiment [7], 9.9%; in experiment [8], 18.3%; in experiment [9] it was -3.91%.
With `O=C(c1ccnnc1)N1C[C@H]2CCC[C@@]2(COCC2CCOCC2)C1`, the Percent Effect in experiment [1] is -1.23%; in [2], -16.2%; in experiment [3], 2.91%; in experiment [4], 1.16%; in the experiment on Trypanosoma cruzi it was 7.72%; in experiment [5], -2.87%. The Percent Effect in experiment [6] was 9.04%; in the experiment filed under Homo sapiens it was -6.27%; in [7], -1.08%; in experiment [8] it was 5.13%; in [9], 0.739%.
Consider `Fc1cnc(N2CCCC3(CN(Cc4ccncc4)CCO3)C2)nc1` (stereo unspecified), for which the Percent Effect was -2.51% in [1]; 13.3% in experiment [2]; 12.9% in experiment [3]; -0.573% in experiment [4]; -2.95% with Trypanosoma cruzi; 1.63% in [5]. Besides, the Percent Effect in [6] was 12.2%; in the experiment filed under Homo sapiens it was 8.63%; in [7], 8.51%; in [8], 16.7%; in [9], -5.31%.
Regarding `CN1CC(=O)N(c2cccc(F)c2)CC12CCN(Cc1cccnc1)C2` (stereo unspecified), the Percent Effect in [1] is 1.08%; in experiment [2], 7.79%; in experiment [3], 4.97%; in [4] it was 4.25%; in the experiment with Trypanosoma cruzi it was -2.46%; in experiment [5] it was 12.3%. For the same molecule, the Percent Effect in experiment [6] was 12.9%; in the experiment filed under Homo sapiens, 7.53%; in [7], 3.17%; in experiment [8], 11.5%; in experiment [9], -1.97%.
As for `Cc1cc(CN2CCCC2c2noc(C3CC3)n2)c2ccccc2n1` (stereo unspecified), the Percent Effect in experiment [1] is 1.53%; in [2] it was -16.2%; in experiment [3] it was -1.25%; in experiment [4] it was 5.64%; in the experiment on Trypanosoma cruzi, -1.39%; in experiment [5], 9.8%. The Percent Effect in experiment [6] is -4.49%; in the experiment listed under Homo sapiens, 94.8%; in [7], 11.9%; in [8], 3.66%; in experiment [9], 12.8%.
Take `COC(=O)N1CCCN(C(=O)NCc2ccc(Cl)s2)CC1`: the Percent Effect was -1.83% in experiment [1]; 16.5% in experiment [2]; 4.69% in experiment [3]; -2.7% in experiment [4]; 0.308% in the experiment with Trypanosoma cruzi; -4.09% in experiment [5]. Besides, the Percent Effect was 12.9% in experiment [6]; 19.3% in the experiment filed under Homo sapiens; 7.29% in [7]; 15.2% in experiment [8]; -27.7% in experiment [9].
In the case of `COc1ccc(C(=O)N2CCCCC2Cn2cccn2)c(F)c1` (stereo unspecified), the Percent Effect in [1] was -1.68%; in [2], 15.6%; in experiment [3], 2.24%; in [4], 6.84%; in the experiment on Trypanosoma cruzi, 1.5%; in [5], -1.42%. Moreover, the Percent Effect is 13.7% in experiment [6]; -14.3% in the experiment listed under Homo sapiens; 6.8% in experiment [7]; 14.6% in [8]; -9.15% in [9].
Take `Fc1ccc(-c2nnc(CN3CCCC3Cn3cncn3)o2)cc1` (stereo unspecified): the Percent Effect is -1.9% in experiment [1]; 5.2% in [2]; -0.239% in experiment [3]; 9.41% in experiment [4]; 6.93% in the experiment on Trypanosoma cruzi; 0.712% in experiment [5]. For the same molecule, the Percent Effect in experiment [6] was 7.26%; in the experiment filed under Homo sapiens, -14.3%; in [7], 4.85%; in experiment [8] it was 19.5%; in [9] it was -10.5%.
Turning to `CCCNC(=O)N1CCN(Cc2cc(C)no2)CC1`, the Percent Effect in experiment [1] is -3.25%; in experiment [2] it was 23.7%; in experiment [3] it was -8.42%; in experiment [4], -2.41%; in the experiment with Trypanosoma cruzi, 6.07%; in experiment [5], -2.16%. Further, the Percent Effect in [6] is 17.5%; in the experiment filed under Homo sapiens, 2.72%; in experiment [7], 8.37%; in experiment [8] it was 23.5%; in experiment [9], -7.68%.
`Cc1nccn1CC1CCCN1S(=O)(=O)Cc1ccccc1` (stereo unspecified): the Percent Effect in experiment [1] was -4.51%; in experiment [2], 5.06%; in experiment [3], 2.14%; in [4], 4.66%; in the experiment with Trypanosoma cruzi, 3.49%; in [5], 1.9%. Moreover, the Percent Effect in [6] was -0.573%; in the experiment filed under Homo sapiens, -9.27%; in experiment [7], 2.46%; in [8], 3.8%; in [9], -0.456%.
